High-throughput results: PubChem, ICCB-Longwood Screening Facility, Harvard Medical School
This is one part of a sample in which hits are shown more often than they occur.
Sa helicase inh: blocks Staphylococcus aureus DNA helicase. inhibition, % (concentration not given with the values). 120,000 tested, 0.05% active. purified S. aureus helicase, fluorescence unwinding assay. AID 485395; in the data active = inhibition above about 25%, passing the limit was not always enough;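 note: 0% = mean of negative control wells and 100% = mean of positive control wells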
Sa growth inh: blocks Staphylococcus aureus growth. S. aureus RN4220 growth, OD600, 20 h, 42 °C; hits give low values. relative growth, % (concentration not given with the values). 170,000 tested, 0.53% active;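 active = relative growth at most 50% at the other temperature and 20+ points below 30 °C, or under 10% at both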
Active calls of the source: *; / = no result shown.

SMILES	Sa helicase inh	Sa growth inh
N#CC(C#N)=NNc1ccccc1	0	0.0*
c1ccc(Cn2ccnc2)cc1	/	84
O=C(CN1CC2CC(C1)c1cccc(=O)n1C2)c1ccc2cc[nH]c2c1 (stereo unspecified)	13	90
Cc1cc(C(C)(C)C)cc(C)c1CCN	-9	100
CN(C)C(=O)Oc1cccc2cccnc12	0	102
Cc1oc2ccccc2c1-c1ccc2ccccc2n1	-16	34*
NC(=O)COC(=O)COc1ccc(Cl)cc1Cl	-22	92
CCn1nc(-c2ccccc2)nc2c(=O)n(C)c(=O)nc1-2	-133	0.3*
OC1(c2cccnc2)CCNCC1	-3	99
O=c1c2ccccc2[se]n1-c1ccccc1	/	0.3*
O=P(OCC(F)(F)F)(N1CCCCC1)N1CCCCC1	8	74
Clc1ccc(COC(Cn2ccnc2)c2ccc(Cl)cc2Cl)cc1 (stereo unspecified)	/	-0.6*
O=c1c2ccccc2nc(-c2ccccc2)n1-c1ccccc1	15	107
CCN1CCN(c2ncc(Br)cn2)CC1	-3	85
CCCn1ccc(C(=O)O)n1	1	91
N#CC(C#N)=C(C#N)c1ccc(Nc2ccccc2)cc1	-2	85
Oc1cccc2cccnc12	/	0.2*
CCOC(=O)C1=C(N)c2ccccc2CC12CCCCC2	9	113
C1=C(c2ccccc2)CCN(Cn2nnc(-c3ccccc3)n2)C1	-5	117
Clc1ccc(CSC(Cn2ccnc2)c2ccc(Cl)cc2Cl)cc1 (stereo unspecified)	/	-0.3*
S=C=NCCc1ccccc1	-3	83
CCOc1ccc(CCN)cc1OCC	-9	117
CCn1nc(-c2cccnc2)nc2c(=O)n(C)c(=O)nc1-2	-20	-0.2*
Clc1ccc(CO/N=C(\Cn2ccnc2)c2ccc(Cl)cc2Cl)c(Cl)c1	/	-0.4*
Cc1ccc2c(c1)c1c3n2CNCC3CCC1 (stereo unspecified)	-7	68
CCN(CC)C(=O)c1ccc(NC(=O)Cn2nc(-c3ccccc3)c3ccccc3c2=O)cc1	2	98
CC(C)CNC1CCC(O)CC1 (stereo unspecified)	-10	102
CCCC1COC(Cn2cncn2)(c2ccc(Cl)cc2Cl)O1 (stereo unspecified)	0	5.4*
Cc1nn(C)c2c1c(-c1ccccc1)cc(=O)n2C(C)C(=O)N1CCC2(CC1)OCCO2 (stereo unspecified)	-10	104
CCOC(=O)c1c(N)n(Cc2ccccn2)c2nc3ccccc3nc12	-5	102
